Assay results taken from PubChem BioAssay.
Activity calls are given as the source filed them. Unless noted, no rule for the calls is given here.

Tests used:
[1] = test system: XIP peptide (Xip251-270) binding; experiment: small-molecule binders of XIP peptide, primary screen, biochemical, small-molecule microarray, fluorescence 635/667 nm, 0.1 µg/mL protein (AID 1182); conditions: fluorescent protein binding, 635 nm, higher = more signal, called active from +8 up or from −8 down
[2] = test system: XIP peptide (Xip251-270); experiment: small-molecule binders of XIP peptide, primary screen, biochemical, small-molecule microarray, fluorescence 635/667 nm, 0.5 µg/mL protein (AID 1183); conditions: small-molecule microarray binding, fluorescence 635 nm; higher = more signal
[3] = Plasmodium falciparum growth inhibition, primary screen, strain 3D7, DAPI fluorescence, 100 nL (AID 1184);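 also: parasites grown inside human red blood cells in medium with human serum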; conditions: P. falciparum 3D7 growth, 3 d, higher = more signal
[4] = target: Homeobox protein Hox-A13 (Mus musculus) (UniProt Q62424); experiment: inhibitors of HoxA13-DNA binding, primary screen, biochemical, fluorescence polarization, labeled oligonucleotide (AID 1185); conditions: 15 min, higher = more signal, called active from +8 up or from −8 down
[5] = inhibitors of hydroxyurea-induced Chk1 phosphorylation, primary screen, imaging, HeLa, phospho-Chk1 antibody, percent positive cells (AID 1186); conditions: hydroxyurea-induced phospho-Chk1 immunofluorescence imaging, higher = more signal
[6] = inhibitors of hydroxyurea-induced Chk1 phosphorylation, primary screen, imaging, HeLa, phospho-Chk1 nuclear intensity (AID 1187); conditions: hydroxyurea-induced phospho-Chk1 immunofluorescence imaging, higher = more signal

Sequence of Homeobox protein Hox-A13 (Mus musculus) (Q62424 whole entry, looked up): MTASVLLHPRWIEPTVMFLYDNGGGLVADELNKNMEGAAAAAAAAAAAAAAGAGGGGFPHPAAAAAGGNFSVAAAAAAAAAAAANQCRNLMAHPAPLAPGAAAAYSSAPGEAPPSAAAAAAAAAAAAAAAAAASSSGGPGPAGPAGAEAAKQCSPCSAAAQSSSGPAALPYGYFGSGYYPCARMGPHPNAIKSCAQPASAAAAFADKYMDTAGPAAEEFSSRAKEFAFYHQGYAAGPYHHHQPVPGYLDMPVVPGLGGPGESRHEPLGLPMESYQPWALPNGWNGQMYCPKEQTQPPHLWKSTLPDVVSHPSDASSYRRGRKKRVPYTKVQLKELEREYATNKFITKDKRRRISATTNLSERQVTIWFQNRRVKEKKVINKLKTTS

| SMILES | composite z-score [1] | composite z-score [2] | z-score [3] | z-score [4] | z-score [5] | z-score [6] |
| --- | --- | --- | --- | --- | --- | --- |
| [N-]=[N+]=Nc1ccccc1C[C@]1(C(=O)NCCN2CCOCC2)N=C(c2ccc(OCCCO)cc2)O[C@H]1c1ccccc1 | 0.533 (inactive) | 0.902 | -2.37 | -5.89 (inactive) | 0.184 (inactive) | 0.535 (inactive) |
| CC(C)C[C@@H]1NC(=O)[C@@H]2C[C@H](C(=O)NCCCCCC[N+](C)(C)C)[C@H](c3ccc(O)cc3)N2C1=O | 1.5 (inactive) | 0.535 | 0.727 | -2.3 (inactive) | -0.525 (inactive) | -0.124 (inactive) |
| O=C1O[C@H](c2ccccc2)[C@H](c2ccccc2)N2[C@H]1[C@@H](C(=O)NC[C@H](O)c1ccccc1)[C@]1(C(=O)Nc3ccc(C#CCCO)cc31)[C@H]2c1ccc(O)cc1 | -0.105 (inactive) | 0.278 | -1.23 | -0.545 (inactive) | 0.289 (inactive) | 0.0974 (inactive) |
| O=C1C2C=CC(C(O)c3ccc(B(O)O)cc3)N(Nc3ccccc3)C2C(=O)N1c1ccccc1 (centres undefined) | 0.158 (inactive) | -0.197 | -0.545 | -3.99 (inactive) | -0.149 (inactive) | -0.329 (inactive) |
| CCOC(=O)C1=C[C@@H](CC)N(S(=O)(=O)c2ccc(C)cc2)[C@H]1c1ccccc1 | 0.54 (inactive) | 0.208 | -1.81 | -2.63 (inactive) | 0.553 (inactive) | 0.54 (inactive) |
| CC(C)c1ccc(NN2C(C(O)c3c(F)cccc3Cl)C=CC3C(=O)N(c4ccccc4)C(=O)C32)cc1 (centres undefined) | 0.38 (inactive) | 0.748 | -0.668 | -1.64 (inactive) | 0.561 (inactive) | 0.539 (inactive) |
| CC1CC/C=C\[C@H]2OC34C=CCN(Cc5ccccc5)C(=O)[C@H]3N(CCCCCO)C(=O)[C@@H]4C2C(=O)O1 (some centres undefined) | -0.0864 (inactive) | 0.525 | 1.65 | -5.11 (inactive) | -0.0458 (inactive) | -0.0669 (inactive) |
| COCC(=C=CC[C@H](O)c1ccc(OCCO)cc1)C[C@H](O)c1cc(Cl)cc(Cl)c1O | 0.423 (inactive) | 0.161 | -1.55 | -4.13 (inactive) | -0.559 (inactive) | 0.56 (inactive) |
| CN(C)C(=O)[C@]1(CCC(=O)OC(C)(C)C)N=C(c2ccc(OCCCO)cc2)O[C@@H]1c1ccccc1N=[N+]=[N-] | 0.639 (inactive) | 0.803 | -1.84 | -6.23 (inactive) | 0.201 (inactive) | 0.588 (inactive) |
| O=C1O[C@@H](c2ccccc2)[C@@H](c2ccccc2)N2[C@@H](c3ccc(O)cc3)[C@]3(C(=O)Nc4ccc(C#CC5(O)CCCCCC5)cc43)[C@@H](C(=O)N3CCCCCCC3)[C@H]12 | 1.51 (inactive) | 0.855 | -0.667 | 1.7 (inactive) | -0.129 (inactive) | -0.0414 (inactive) |
| O=C1OCC=C[C@H]2OC34C=CCN(c5ccc6ccccc6c5)C(=O)[C@H]3N(CCCO)C(=O)[C@@H]4[C@@H]12 (some centres undefined) | 0.185 (inactive) | 1.03 | -1.94 | -2.03 (inactive) | -0.114 (inactive) | -0.226 (inactive) |
| COC(=O)c1ccc(C(O)C2C=CC3C(=O)N(c4ccccc4)C(=O)C3N2Nc2ccc(C#N)cc2)o1 (centres undefined) | 0.324 (inactive) | 0.37 | 0.229 | -3.24 (inactive) | -0.645 (inactive) | -0.852 (inactive) |
| CC(C)(C)N1CC=CC23O[C@@H]4/C=C\CCCOC(=O)C4[C@H]2C(=O)N(CCO)[C@@H]3C1=O (some centres undefined) | -0.0146 (inactive) | 0.368 | -1.38 | -4.95 (inactive) | 0.205 (inactive) | 0.299 (inactive) |
| COCCOC(=O)N1C(=O)[C@@]2(c3cc(C#CCNC(N)=O)ccc31)[C@H](c1ccc(O)cc1)N1[C@H](c3ccccc3)[C@H](c3ccccc3)OC(=O)[C@H]1[C@@H]2C(=O)NC[C@H](O)c1ccccc1 | 1.82 (inactive) | 0.733 | -0.0916 | -3.19 (inactive) | -0.107 (inactive) | -0.369 (inactive) |
| CC(C)=CCCC(C)=CC(O)C1C=CC2C(=O)N(c3ccccc3)C(=O)C2N1Nc1ccccc1 (centres undefined) | 0.634 (inactive) | 0.828 | -0.168 | -3.67 (inactive) | 0.881 (inactive) | 0.352 (inactive) |
| O=c1oc(-c2ccccc2)nc2cc(Br)ccc12 | -0.208 (inactive) | -0.0114 | 1.64 | 4.46 (inactive) | 0.208 (inactive) | 0.0639 (inactive) |
| COc1ccc(C#Cc2ccc3c(c2)[C@]2(C(=O)N3)[C@H](c3ccc(O)cc3)N3[C@H](c4ccccc4)[C@H](c4ccccc4)OC(=O)[C@H]3[C@@H]2C(=O)NC[C@H](O)c2ccccc2)cc1 | 0.265 (inactive) | 0.707 | -1.05 | -0.173 (inactive) | 0.0646 (inactive) | 0.385 (inactive) |

| SMILES | composite z-score [1] | composite z-score [2] | z-score [3] | z-score [4] | z-score [5] | z-score [6] |
| --- | --- | --- | --- | --- | --- | --- |
| CC(C)c1ccc(NN2C(C(O)c3cccc(O)c3)C=CC3C(=O)N(c4ccccc4)C(=O)C32)cc1 (centres undefined) | 0.305 (inactive) | 0.668 | -0.0362 | -4.3 (inactive) | 0.999 (inactive) | 0.88 (inactive) |
| O=C1N(CCS(=O)(=O)c2ccccc2)Cc2ccccc2[C@H]2OC(c3ccc(OCCCO)cc3)=N[C@@]12CCS(=O)(=O)c1ccccc1 | 2.05 (inactive) | 0.81 | -2.09 | -0.483 (inactive) | -0.44 (inactive) | -0.346 (inactive) |
| O=C1OCCC/C=C\[C@H]2OC34C=CCN(Cn5nnc6ccccc65)C(=O)[C@H]3N(CCCCCO)C(=O)[C@@H]4C12 (some centres undefined) | 0.145 (inactive) | 0.545 | 0.961 | -4.39 (inactive) | 0.812 (inactive) | 0.888 (inactive) |
| COc1ccc(C(O)C2C=CC3C(=O)NC(=O)C3N2Nc2ccccn2)cc1OCc1ccccc1 (centres undefined) | 0.816 (inactive) | -0.0026 | -0.235 | -2.68 (inactive) | 0.682 (inactive) | 0.581 (inactive) |
| COc1ccc(C#Cc2ccc3c(c2)[C@]2(C(=O)N3)[C@H](c3ccc(O)cc3)N3[C@H](c4ccccc4)[C@H](c4ccccc4)OC(=O)[C@H]3[C@@H]2C(=O)N2CCCCCCC2)cc1 | 0.59 (inactive) | 0.644 | -2.08 | 3.13 (inactive) | -0.184 (inactive) | -0.0916 (inactive) |
| CC(=O)Nc1cc(Br)ccc1C(=O)O | 1.16 (inactive) | 0.53 | 1.96 | 0.273 (inactive) | 0.1 (inactive) | 0.0714 (inactive) |
| CO[C@H]1O[C@H](CO)[C@@H](OC(=O)Nc2ccc(Oc3ccccc3)cc2)[C@H](OC(=O)Nc2ccccc2)[C@H]1OC(=O)Nc1ccccc1 | 1.21 (inactive) | 0.916 | -2.21 | -1.38 (inactive) | -0.444 (inactive) | -0.307 (inactive) |
| C=CCNC(=O)[C@@H]1[C@H]2C(=O)O[C@H](c3ccccc3)[C@H](c3ccccc3)N2[C@H](c2ccc(O)cc2)[C@@]12C(=O)N(C(=O)OCCOC)c1ccccc12 | 2.55 (inactive) | 0.525 | -2.07 | -2.07 (inactive) | 0.209 (inactive) | 0.354 (inactive) |
| COC(=O)C1=CC(CCCO)=CC(C2CC2)N(Cc2sc3ccccc3c2Cl)C=C1C(=O)OC (centres undefined) | 0.827 (inactive) | 0.793 | -2.02 | -5.27 (inactive) | 0.0745 (inactive) | 0.263 (inactive) |
| CCCC[C@@H]1C[C@H]1[C@@H](NC(=O)c1ccc(-c2ccccc2)cc1)c1ccc(-c2ccccc2)cc1 | 0.0014 (inactive) | -0.532 | -1.05 | -1.24 (inactive) | 0.558 (inactive) | 0.394 (inactive) |
| C=CCOC(=O)[C@H]1[C@@H]2C(=O)O[C@@H](c3ccccc3)[C@@H](c3ccccc3)N2[C@@H](c2ccc(OCCOC(=O)[C@@H]3C[C@@H]4C(=O)NCC(=O)N4[C@@H]3c3ccc(O)cc3)cc2)[C@]12C(=O)Nc1ccccc12 | 0.941 (inactive) | 0.854 | -1.86 | 0.503 (inactive) | -0.341 (inactive) | 0.559 (inactive) |
| CC(C)(C)OC(=O)CC[C@@]1(C(=O)O)N=C(c2ccc(OCCCO)cc2)O[C@@H]1c1ccccc1N=[N+]=[N-] | 1.37 (inactive) | -0.333 | 0.603 | -5.2 (inactive) | -0.157 (inactive) | -0.51 (inactive) |
| [N-]=[N+]=NCc1ccccc1C[C@]1(C(=O)NCC(O)CO)N=C(c2ccc(OCCCO)cc2)O[C@H]1c1ccccc1N=[N+]=[N-] (some centres undefined) | -0.188 (inactive) | 0.0926 | -2.25 | -3.25 (inactive) | -0.985 (inactive) | -1.52 (inactive) |
| O=C1C2C=CC(C(O)c3ccc(-c4ccccc4)s3)N(n3cnnc3)C2C(=O)N1Cc1ccccc1 (centres undefined) | -0.457 (inactive) | 0.951 | -0.802 | -2.98 (inactive) | -0.295 (inactive) | -0.514 (inactive) |
| CC=CC(O)C1C=CC2C(=O)N(c3ccccc3)C(=O)C2N1Nc1ccc(C(C)C)cc1 (centres undefined) | 0.213 (inactive) | 0.766 | -0.747 | -2.24 (inactive) | 0.55 (inactive) | 0.538 (inactive) |
| C=C[C@H](C)[C@@H](O)c1ccc(O)c2ccccc12 | -0.233 (inactive) | 0.507 | -0.935 | -2.67 (inactive) | 0.736 (inactive) | 0.841 (inactive) |
| COC(=O)[C@@]1(Cc2ccccc2)[C@H]2c3cc(C(=O)N4CCCC4)n(C)c3C[C@H]2CN1C(=O)c1ccccc1 | -0.0625 (inactive) | 0.46 | -0.994 | -5.7 (inactive) | 0.0684 (inactive) | -0.0761 (inactive) |
